Inconclusive results are not listed. The source made the active and inactive calls. Unless noted, calls come from the whole dose curve; as a rule, active = well fitted curve in either direction with a large enough effect (not every such curve was filed as active); inconclusive = small, poorly fitted or top-dose-only effect, or another doubt; inactive = flat fitted curve, though single readings scatter.
What was measured:
[1] = AP1 Signaling Pathway (AID 357); note: % is set by controls: 0 for no effect and ±100 for the full control effect
Outline: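 ME-180 cells with beta-lactamase reporter under AP-1 response element, stimulated with EC50 EGF; compounds tested in titration series, 5 h at 37 °C. CCF4 substrate added 2.5 h at room temperature; 460/530 nm emission ratio gave %activity and AC50.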

[2] = molecular target: Cytochrome P450 1A2 (Homo sapiens) (UniProt P05177); assay: p450-cyp1a2 (AID 410; calls by dose curve;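 note: -100% = full effect of reference inhibitor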)
Sequence of Cytochrome P450 1A2 (Homo sapiens) (P05177 whole entry, looked up): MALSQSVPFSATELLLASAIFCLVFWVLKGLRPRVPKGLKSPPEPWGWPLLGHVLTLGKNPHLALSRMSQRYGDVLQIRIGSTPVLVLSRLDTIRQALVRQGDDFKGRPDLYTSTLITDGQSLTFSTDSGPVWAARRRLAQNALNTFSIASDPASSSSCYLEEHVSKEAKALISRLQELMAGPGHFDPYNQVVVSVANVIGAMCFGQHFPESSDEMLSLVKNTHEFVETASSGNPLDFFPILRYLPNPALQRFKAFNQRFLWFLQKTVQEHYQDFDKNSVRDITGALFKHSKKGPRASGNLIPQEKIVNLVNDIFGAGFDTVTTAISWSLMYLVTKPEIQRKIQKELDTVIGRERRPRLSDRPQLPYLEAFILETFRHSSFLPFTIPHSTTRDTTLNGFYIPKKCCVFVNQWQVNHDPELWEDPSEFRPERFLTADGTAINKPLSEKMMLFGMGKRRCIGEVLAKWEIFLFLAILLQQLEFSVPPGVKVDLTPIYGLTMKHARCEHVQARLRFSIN
Outline: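 20nM CYP1A2, 100uM Luciferin-ME (=Km), 100mM KPO4; cpd 10 min RT; +NADPH regen, 60 min RT; stop/detect 20 min; luminescence. Normalized to furafylline 57 uM = full inhibition.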

[3] = Stat Signaling Pathway (AID 446);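 note: ME-180 cervical cancer cells given 40 pM IL-6 alongside compound; SIE-controlled beta-lactamase reporter measured as 460/530 nm FRET emission ratio; % is set by controls: 0 for no effect and ±100 for the full control effect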
Outline: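 FRET read-out (405 nm excitation, 460/530 nm emission) of a beta-lactamase reporter under a STAT-inducible element in ME-180 cervical carcinoma cells. Cells with compound receive 40 pM IL-6 for 5 h. Values are normalised to AC90 stimulation and AC90 JAK-inhibitor controls.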

[4] = molecular target: Glucocorticoid receptor (Homo sapiens) (UniProt P04150); assay: GR-GFP Redistribution (AID 450;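 active = compounds whose dose series gives a full or clear partial fitted curve of increased nuclear translocation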; note: potency is the fitted concentration of half-maximal effect); details: U2OS GR-GFP nuclear translocation, laser cytometry, 2 h
Sequence of Glucocorticoid receptor (Homo sapiens) (P04150 whole entry, looked up, the tested form may be a part): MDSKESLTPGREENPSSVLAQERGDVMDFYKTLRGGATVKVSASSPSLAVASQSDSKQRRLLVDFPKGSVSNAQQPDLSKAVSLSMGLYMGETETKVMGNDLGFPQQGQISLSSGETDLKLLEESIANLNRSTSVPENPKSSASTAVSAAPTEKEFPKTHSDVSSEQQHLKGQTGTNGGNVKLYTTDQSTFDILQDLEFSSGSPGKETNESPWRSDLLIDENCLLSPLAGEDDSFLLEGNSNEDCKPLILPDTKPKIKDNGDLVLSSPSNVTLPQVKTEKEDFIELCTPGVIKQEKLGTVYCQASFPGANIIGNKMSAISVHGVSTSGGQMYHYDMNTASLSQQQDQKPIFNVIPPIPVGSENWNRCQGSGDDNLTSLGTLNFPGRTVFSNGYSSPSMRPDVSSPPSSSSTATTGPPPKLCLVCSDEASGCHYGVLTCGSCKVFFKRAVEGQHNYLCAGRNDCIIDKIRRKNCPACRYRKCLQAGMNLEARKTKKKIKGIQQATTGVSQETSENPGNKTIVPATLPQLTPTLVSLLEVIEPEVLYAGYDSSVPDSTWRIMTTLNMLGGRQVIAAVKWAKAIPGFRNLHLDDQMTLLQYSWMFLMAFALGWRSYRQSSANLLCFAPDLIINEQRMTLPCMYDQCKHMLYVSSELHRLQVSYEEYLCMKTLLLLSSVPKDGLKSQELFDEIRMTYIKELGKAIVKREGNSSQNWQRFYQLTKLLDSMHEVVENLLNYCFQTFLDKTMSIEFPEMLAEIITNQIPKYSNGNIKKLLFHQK

[5] = molecular target: Glucocorticoid receptor (Homo sapiens) (UniProt P04150); assay: GR-EFC Redistribution (AID 451; calls by dose curve; note: potency is the fitted concentration of half-maximal effect); details: CHO-K1 GR-EFC translocation, beta-gal luminescence, 2 h
Outline: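 Translocation of GR-ED fusion to nuclear EA restores b-gal, read by luminescence after 1 h room-temperature detection. Engineered CHO-K1 biosensor cells, 1,000/well, exposed 2 h at 37 C to titrations up to 46 uM final.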

[6] = molecular target: Mitogen-activated protein kinase 10 (Mus musculus) (UniProt Q61831); assay: JNK3 AlphaScreen Assay (AID 530);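 note: kinase came from lysate of stimulated human HepG2 cells; signal reports phosphorylation of biotinylated GST-cJun 1-79 at Ser73 with 10 µM ATP; % is set by controls: 0 for no effect and ±100 for the full control effect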
Outline: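 Kinase buffer: 20 mM Tris-HCl pH 7.6, 10 mM MgCl2, 1 mM DTT, 0.1 mM Na3VO4, 0.01% Tween-20; ATP 10 uM. Substrate biotin-GST-cJun(1-79), enzyme from activated HepG2 lysates. Detection by Ser73 phospho-antibody AlphaScreen.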

[7] = molecular target: 3',5'-cyclic-AMP phosphodiesterase 4B (Homo sapiens) (UniProt Q07343); assay: qHTS Assay for Inhibitors of PDE-IV (AID 607; active = well fitted activation curve with a large enough effect in the main read-out, with a control signal flat, not every such curve was filed as active; note: % of control where 0% means no effect)
Sequence of 3',5'-cyclic-AMP phosphodiesterase 4B (Homo sapiens) (Q07343 whole entry, looked up): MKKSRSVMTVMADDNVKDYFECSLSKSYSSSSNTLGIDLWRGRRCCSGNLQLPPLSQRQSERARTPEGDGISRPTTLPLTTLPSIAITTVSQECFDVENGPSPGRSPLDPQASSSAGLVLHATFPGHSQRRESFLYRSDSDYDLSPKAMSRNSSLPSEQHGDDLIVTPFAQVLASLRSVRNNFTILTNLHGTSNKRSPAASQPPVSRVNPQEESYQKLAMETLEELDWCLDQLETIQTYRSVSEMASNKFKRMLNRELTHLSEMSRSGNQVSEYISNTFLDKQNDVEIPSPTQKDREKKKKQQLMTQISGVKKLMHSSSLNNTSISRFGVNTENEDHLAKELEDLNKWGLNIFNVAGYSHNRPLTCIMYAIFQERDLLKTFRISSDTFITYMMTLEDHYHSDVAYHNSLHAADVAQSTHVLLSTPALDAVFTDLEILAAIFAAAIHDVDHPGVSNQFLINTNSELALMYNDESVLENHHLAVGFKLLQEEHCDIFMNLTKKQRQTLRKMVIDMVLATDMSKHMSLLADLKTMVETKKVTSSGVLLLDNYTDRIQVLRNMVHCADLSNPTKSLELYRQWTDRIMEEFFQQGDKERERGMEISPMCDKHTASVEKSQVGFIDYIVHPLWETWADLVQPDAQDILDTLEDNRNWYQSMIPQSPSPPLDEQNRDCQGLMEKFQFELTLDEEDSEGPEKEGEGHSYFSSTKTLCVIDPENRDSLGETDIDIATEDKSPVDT
Outline: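 Cell-based read-out of cAMP via a modified cyclic nucleotide-gated channel and membrane potential dye (535/590 nm) in HEK293 cells expressing PDE4 endogenously. Compounds tested up to 22.9 uM final; 100 uM RO 20-1724 reference.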

[8] = qHTS Assay for Lipid Storage Modulators (AID 1519; calls by dose curve); details: Drosophila S3 cells, BODIPY lipid droplet/cell ratio, laser cytometry, cells loaded with oleic acid; for activity change, negative = inhibition: at 25.7 µM (top of the series)
Outline: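 Cells seeded at 5,000 per well were treated with compounds over a concentration series and loaded with oleic acid (400 uM, as added). Lipid droplet fluorescence (488 nm excitation, 500-530 nm channel) was read by laser-scanning cytometry and normalized to 20 uM Triacsin C.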

[9] = molecular target: ATP-dependent 6-phosphofructokinase (Trypanosoma brucei brucei) (UniProt O15648); assay: qHTS Assay to Find Inhibitors of T. brucei phosphofructokinase: hit validation (AID 492961; active = well fitted curve in the direction sought with a large enough effect; an effect the other way counts as inactive or inconclusive;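 note: luminescence reports ADP formed as PFK phosphorylates fructose-6-phosphate with ATP; % is set by controls: 0 for no effect and ±100 for the full control effect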)
Sequence of ATP-dependent 6-phosphofructokinase (Trypanosoma brucei brucei) (O15648 whole entry, looked up): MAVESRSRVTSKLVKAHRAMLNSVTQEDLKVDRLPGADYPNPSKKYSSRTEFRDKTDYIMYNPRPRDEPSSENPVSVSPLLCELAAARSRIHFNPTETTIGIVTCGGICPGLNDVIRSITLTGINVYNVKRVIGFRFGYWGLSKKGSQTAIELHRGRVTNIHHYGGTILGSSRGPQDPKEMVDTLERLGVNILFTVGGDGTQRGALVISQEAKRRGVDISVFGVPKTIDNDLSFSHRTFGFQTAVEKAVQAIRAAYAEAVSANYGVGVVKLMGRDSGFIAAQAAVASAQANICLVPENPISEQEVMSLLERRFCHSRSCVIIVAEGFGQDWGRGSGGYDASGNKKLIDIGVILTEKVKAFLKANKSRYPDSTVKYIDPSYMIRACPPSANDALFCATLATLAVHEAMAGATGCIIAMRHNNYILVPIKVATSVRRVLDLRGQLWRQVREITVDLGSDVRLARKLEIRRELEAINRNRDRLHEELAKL
Outline: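 ADP-Glo luminescence read-out of ADP formed by 1.25 nM PFK from 0.1 mM ATP and 0.5 mM F6P (TEA pH 8.0, 45 min, RT). Compounds titrated; activity normalized to no-enzyme and full-enzyme controls.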

[10] = molecular target: Ubiquitin carboxyl-terminal hydrolase 1 (Homo sapiens) (UniProt O94782); assay: Inhibitors of USP1/UAF1: Pilot qHTS (AID 504865; active = well fitted curve in the direction sought with a large enough effect; an effect the other way counts as inactive or inconclusive; note: nearly all actives have a fitted effect of over 35% in size; note: potency is the fitted concentration of half-maximal effect)
Sequence of Ubiquitin carboxyl-terminal hydrolase 1 (Homo sapiens) (O94782 whole entry, looked up): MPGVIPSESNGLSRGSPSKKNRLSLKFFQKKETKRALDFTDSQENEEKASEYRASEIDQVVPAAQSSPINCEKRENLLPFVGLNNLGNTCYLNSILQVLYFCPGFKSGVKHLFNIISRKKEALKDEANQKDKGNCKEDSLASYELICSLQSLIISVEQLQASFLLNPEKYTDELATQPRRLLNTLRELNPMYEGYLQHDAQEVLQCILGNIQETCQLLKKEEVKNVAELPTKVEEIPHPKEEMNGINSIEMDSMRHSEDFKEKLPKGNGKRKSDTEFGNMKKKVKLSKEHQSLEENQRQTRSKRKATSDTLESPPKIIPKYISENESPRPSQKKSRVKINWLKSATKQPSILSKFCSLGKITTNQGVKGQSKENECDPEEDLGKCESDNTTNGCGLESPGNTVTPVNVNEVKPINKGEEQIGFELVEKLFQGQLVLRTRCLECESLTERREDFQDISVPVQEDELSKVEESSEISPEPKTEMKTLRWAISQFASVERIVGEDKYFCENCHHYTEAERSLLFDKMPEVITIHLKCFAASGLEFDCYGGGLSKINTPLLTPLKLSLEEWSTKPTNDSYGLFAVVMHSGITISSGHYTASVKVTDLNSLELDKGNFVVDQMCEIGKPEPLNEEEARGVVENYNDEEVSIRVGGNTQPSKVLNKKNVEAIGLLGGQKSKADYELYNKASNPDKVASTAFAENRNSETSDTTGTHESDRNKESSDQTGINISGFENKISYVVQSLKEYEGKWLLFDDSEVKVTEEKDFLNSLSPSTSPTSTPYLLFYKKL
Outline: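 Kinetic fluorescence assay: 1nM USP1/UAF1, 15 min compound preincubation, then 150nM Ub-Rho; 480/540 nm.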

[11] = molecular target: Luciferin 4-monooxygenase (Photinus pyralis) (UniProt P08659); assay: Biochemical firefly luciferase enzyme assay for NPC (AID 624030; active = well fitted curve in the direction sought with a large enough effect; an effect the other way counts as inactive or inconclusive;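 note: purified P. pyralis luciferase at 10 nM with luciferin and ATP substrate; 0% = DMSO and -100% = full luciferase inhibition by PTC124 control; nearly all actives have a fitted effect of over 70% in size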)
Sequence of Luciferin 4-monooxygenase (Photinus pyralis) (P08659 whole entry, looked up): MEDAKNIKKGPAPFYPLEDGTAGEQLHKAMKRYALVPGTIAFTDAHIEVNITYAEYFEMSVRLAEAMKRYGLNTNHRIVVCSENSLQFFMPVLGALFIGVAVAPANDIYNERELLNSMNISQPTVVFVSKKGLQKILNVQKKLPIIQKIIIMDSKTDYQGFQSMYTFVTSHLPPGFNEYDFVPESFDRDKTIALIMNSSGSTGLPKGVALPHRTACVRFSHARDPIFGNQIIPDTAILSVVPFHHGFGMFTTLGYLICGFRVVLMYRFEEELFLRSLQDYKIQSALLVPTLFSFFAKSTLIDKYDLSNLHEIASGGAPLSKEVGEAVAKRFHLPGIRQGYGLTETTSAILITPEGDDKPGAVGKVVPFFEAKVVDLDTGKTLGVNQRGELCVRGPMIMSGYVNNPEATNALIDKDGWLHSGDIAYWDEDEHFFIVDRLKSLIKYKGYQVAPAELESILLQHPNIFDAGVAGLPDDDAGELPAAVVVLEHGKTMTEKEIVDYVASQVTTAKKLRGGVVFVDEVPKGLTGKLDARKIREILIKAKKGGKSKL
Outline: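 Direct inhibition of firefly luciferase enzyme (10 nM final, 50 mM Tris Acetate) assessed by luminescence within 5 minutes. Percent activity scaled between DMSO and PTC124 positive control, with concentration-effect curves classified by fit quality and response.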

[12] = S16 Schwann cell viability assay (CellTiter-Glo assay) (AID 624031; active = well fitted curve in the direction sought with a large enough effect; an effect the other way counts as inactive or inconclusive;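 note: native untransfected S16 rat Schwann cells; cellular ATP luminescence as a viability measure; plate controls were DMSO-treated cells for no effect and cell-free wells for full effect; nearly all actives have a fitted effect of over 70% in size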)
Outline: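 Rat S16 Schwann cells without reporter constructs received compound or DMSO for 24 h at 37 °C under 5% CO2. Cellular ATP was then quantified by CellTiter-Glo luminescence, with vehicle wells defined as 0% activity and cell-free wells as reference.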

[13] = S16 Schwann cell PMP22 intronic element firefly luciferase assay (AID 624032; active = well fitted curve in the direction sought with a large enough effect; an effect the other way counts as inactive or inconclusive;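 note: plate controls were DMSO for no effect and PTC124 positive control mean for full effect; nearly all actives have a fitted effect of over 30% in size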)
Outline: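 Luciferase reporter of PMP22 intronic-element expression in stably transfected S16 rat Schwann cells, read by ONE-Glo luminescence after 24 h compound exposure at 37 C. Activity scaled between DMSO (0%) and positive-control PTC124; concentration-effect curves quality-classified.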

[14] = qHTS profiling for inhibitors of Plasmodium falciparum proliferation (AID 504749; active = well fitted curve in the direction sought with a large enough effect; an effect the other way counts as inactive or inconclusive;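 note: 0% = DMSO vehicle and full inhibition = artemisinin control; nearly all actives have a fitted effect of over 60% in size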); details: P. falciparum in erythrocytes, SYBR Green DNA, 72 h; at 12.8 µM (top of the series); parasite line A
Outline: (§1)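 In a 72 h erythrocytic culture (37 C, humidified, 5% CO2) at 2.5% hematocrit and 0.3% starting parasitemia, compounds were tested; SYBR Green I in detergent lysis buffer stained parasite DNA overnight.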

3D7 = assay: as above; details: P. falciparum in erythrocytes, SYBR Green DNA, 72 h; series mostly up to 28.7 µM
Outline: as §1

CP262 = assay: as above; details: P. falciparum in erythrocytes, SYBR Green DNA, 72 h; series mostly up to 28.7 µM
Outline: as §1

ECU = assay: as above; details: P. falciparum in erythrocytes, SYBR Green DNA, 72 h; series mostly up to 28.7 µM
Outline: as §1

HB3 = assay: as above; details: P. falciparum in erythrocytes, SYBR Green DNA, 72 h; series mostly up to 28.7 µM
Outline: as §1

[15] = molecular target: Cytochrome P450 3A4 (Homo sapiens) (UniProt P08684); assay: qHTS Assay for Activators of Cytochrome P450 3A4 (AID 885; active = well fitted curve in the direction sought with a large enough effect; an effect the other way counts as inactive or inconclusive; note: nearly all actives have a fitted effect of over 65% in size)
Sequence of Cytochrome P450 3A4 (Homo sapiens) (P08684 whole entry, looked up): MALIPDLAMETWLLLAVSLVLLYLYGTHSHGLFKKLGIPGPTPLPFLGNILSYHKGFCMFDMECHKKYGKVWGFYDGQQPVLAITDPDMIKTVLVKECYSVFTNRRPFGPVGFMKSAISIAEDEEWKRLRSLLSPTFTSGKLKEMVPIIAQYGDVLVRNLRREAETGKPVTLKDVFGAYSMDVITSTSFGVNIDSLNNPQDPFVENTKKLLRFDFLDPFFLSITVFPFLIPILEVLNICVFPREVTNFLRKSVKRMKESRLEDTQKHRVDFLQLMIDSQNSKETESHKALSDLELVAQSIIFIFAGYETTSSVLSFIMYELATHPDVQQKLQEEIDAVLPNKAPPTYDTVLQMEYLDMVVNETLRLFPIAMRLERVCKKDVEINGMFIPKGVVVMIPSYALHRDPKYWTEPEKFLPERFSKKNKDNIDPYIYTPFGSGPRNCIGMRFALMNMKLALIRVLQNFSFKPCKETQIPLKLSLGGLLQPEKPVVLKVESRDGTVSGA
Outline: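 Luminescent readout of luciferin formed from 25 uM Luciferin-PPXE (KM level) by 20 nM CYP3A4 in 200 mM KPO4, with 60 min NADPH-driven reaction at room temperature after 10 min compound exposure. Ketoconazole (57 uM) defined 100% inhibition.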

[16] = NFAT Signaling Pathway (AID 444); details: Jurkat NFAT-bla M1, carbachol, beta-lactamase ratio, 5 h
Outline: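 Read-out: CCF4 FRET ratio (460 nm/530 nm) after 1 h RT dye loading, used for %activity and AC50 from titration series. Cells: Jurkat NFAT-β-lactamase/M1 line, treated with compound plus 1 uM carbachol for 5 h, 37 °C.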

[17] = measured here: cell count channel max response
[18] = measured here: lipid channel max response

CC[C@]1(c2cccc(O)c2)CCCCN(C)C1
outcome [1]: inactive | Potency [2]: inactive | outcome [3]: inactive | Potency [4]: > 20.6 µM (inactive) | Potency [5]: > 20.6 µM (inactive) | outcome [6]: inactive | Potency [7]: inactive | activity change, negative = inhibition [8]: -0.585% (inactive) | max response [8, 17]: -13.2% | max response [8, 18]: -11.2% | Potency [9]: inactive | Potency [10]: inactive | Potency [11]: inactive | Potency [12]: inactive | Potency [13]: inactive | activity, negative = inhibition [14]: -7.81% (inactive) | Potency (3D7): inactive | Potency (CP262): inactive | Potency (ECU): inactive | Potency (HB3): inactive

CN1C[C@H](CO)C=C2c3cccc4[nH]cc(c34)C[C@@H]21
outcome [1]: inactive | outcome [3]: inactive | Potency [4]: > 20.6 µM (inactive) | Potency [5]: > 20.6 µM (inactive) | Potency [7]: inactive | Potency [15]: inactive | activity change, negative = inhibition [8]: 0.712% (inactive) | max response [8, 17]: -6.66% | max response [8, 18]: -5.9% | Potency [10]: 31.6 µM (active)

Clc1ccc(CO[C@@H](Cn2ccnc2)c2ccc(Cl)cc2Cl)cc1
outcome [1]: inactive | outcome [3]: inactive | Potency [4]: > 20.6 µM (inactive) | outcome [6]: inactive | Potency [15]: inactive | activity change, negative = inhibition [8]: -6.08% (inactive) | max response [8, 17]: -18.5% | max response [8, 18]: -19.5%

CC[C@H](CO)NC(=O)[C@H]1C=C2c3cccc4[nH]cc(c34)C[C@@H]2N(C)C1
outcome [1]: inactive | activity change, negative = inhibition ([16]; at 17.2 µM (top of the series)): -13.5% (inactive) | outcome [3]: inactive | Potency [4]: > 20.6 µM (inactive) | Potency [5]: > 20.6 µM (inactive) | outcome [6]: inactive | activity change, negative = inhibition [8]: 0.62% (inactive) | max response [8, 17]: 3.2% | max response [8, 18]: 2.54% | Potency [10]: 17.8 µM (active)

C=C1[C@@H]2CC[C@H]3[C@@]4(C)C[C@@H](O[C@@H]5O[C@H](CO)[C@H](OS(=O)(=O)O)[C@@H](OS(=O)(=O)O)[C@@H]5OC(=O)CC(C)C)C[C@@H](C(=O)O)[C@H]4CC[C@@]3(C2)[C@H]1O
outcome [1]: inactive | activity change, negative = inhibition ([16]; at 17.2 µM (top of the series)): 13.2% (inactive) | outcome [3]: inactive | Potency [4]: > 20.6 µM (inactive) | Potency [5]: > 20.6 µM (inactive) | outcome [6]: inactive | activity change, negative = inhibition [8]: -6.46% (inactive) | max response [8, 17]: -23.7% | max response [8, 18]: -28.9% | Potency [10]: inactive

COc1ccc2c(c1OC)C(=O)O[C@H]2[C@H]1c2cc3c(cc2CCN1C)OCO3
outcome [1]: inactive | activity change, negative = inhibition ([16]; at 17.2 µM (top of the series)): -1.79% (inactive) | activity change, negative = inhibition ([16]; at 38 µM (top of the series)): 9.14% (inactive) | outcome [3]: inactive | outcome [6]: inactive | Potency [7]: inactive | Potency [15]: inactive | activity change, negative = inhibition [8]: 3% (inactive) | max response [8, 17]: -6.69% | max response [8, 18]: -2.42% | Potency [10]: inactive

C=C(C)[C@H]1[C@H]2OC(=O)[C@@H]1[C@]1(O)C[C@H]3O[C@]34C(=O)O[C@H]2[C@@]14C
outcome [1]: inactive | activity change, negative = inhibition ([16]; at 17.2 µM (top of the series)): -0.55% (inactive) | outcome [3]: inactive | Potency [4]: > 20.6 µM (inactive) | Potency [5]: > 20.6 µM (inactive) | outcome [6]: inactive | Potency [7]: inactive | activity change, negative = inhibition [8]: -0.482% (inactive) | max response [8, 17]: -3.6% | max response [8, 18]: -3.43%

From PubChem BioAssay (NCATS)
